PubChem BioAssay (NCATS)
Records with an inconclusive call do not appear. The source made the active and inactive calls. Calls follow the shape of the dose curve; as a rule, active = well fitted cell-killing curve with a large enough effect; inconclusive = small, poorly fitted or top-dose-only effect, or effect the other way; inactive = no such curve, though single readings can be large or run the other way.

experiment: Quantitative High-Throughput drug screen in 47 multiple myeloma cell lines against the NCATS MIPE library collection: ARD_JJKsccE7 cell viability assay (AID 1918929); conditions: ARD myeloma cell line viability, CellTiter-Glo, 48 h; series mostly up to 45.8 µM
Excerpt: PI: Beverly A. Mock Ph.D.
Laboratory of Cancer Biology and Genetics,
Center for Cancer Research, National Cancer Institute,
National Institute of Health, Bethesda, Maryland
Drug resistance and disease progression are common in multiple myeloma (MM) patients, underscoring the need for new therapeutic combinations. […] We hypothesized that effective combinations would reduce MYC expression and enhance p16 activity. […] These preclinical data identify potentially useful drug combinations for evaluation in drug-resistant MM and reveal potential mechanisms of combined drug sensitivity.
Described herein is the primary MIPE qHTS used to cherrypick compounds. Validated compounds were then further tested for potential synergistic activiy.
[1] Peat TJ, Gaikwad SM, Dubois W, Gyabaah-Kessie N, Zhang S, Gorjifard S, Phyo Z, Andres M, Hughitt VK, Simpson RM, Miller MA, Girvin AT, Taylor A, Williams D, D'Antonio N, Zhang Y, Rajagopalan A, Flietner E, Wilson K, Zhang X, Shinn P, Klumpp-Thomas C, McKnight C, Itkin Z, Chen L, Kazandijian D, Zhang J, Michalowski AM, Simmons JK, Keats J, Thomas CJ, Mock BA. Drug combinations identified by high-throughput screening promote cell cycle transition and upregulate Smad pathways in myeloma. Cancer Lett. 2023 Aug 1;568:216284. doi: 10.1016/j.canlet.2023.216284. Epub 2023 Jun 24. PMID: 37356470; PMCID: PMC10408729.
SEQUENCE No. (e.g., 1, 2, 3, etc.); […] (e.g., Cells, Incubation, Reagent, etc.); VALUE and DESCRIPTION.
1; Cells; 5 uL; white, solid bottom 1536-well Greiner assay plate.
2; Compounds; 23 nL; Kalypsis pin tool (Wako USA) equipped with a 1536-well pin head to transfer to the assay plates.
3; Incubation; 48 hours; 37C incubation.
4; Reagent;5uL; CellTiter Glo (Promega).
5; Detector; 425V; Luminescence; Viewlux PerkinElmer.
NOTES (numbers refer to Sequence numbers above)
1. The cell-based screening methods employed in this study were like those previously published. Briefly, the corresponding myeloma cell lines were screened in 1,536-well plates with 500 cells, 5-uL per well for inhibition of cell viability (assessed by measuring ATP levels with CellTiterGlo).
2. NCATS MIPE 4.0 library of approved and investigational drugs were added using the Kalypsis pin tool. Wells treated with DMSO only for 100% viability and media only wells for 0% viability were used as controls.
3. The assay plates were covered and incubated for 48 hours in a 37C, 5% CO2 incubator with controlled humidity.
4. After 48 hours, CellTilter-GloTM luminescent substrate mix (Promega) reagent was added to the assay plate and plates we incubated for 5 min at room temperature.
5. Signal was measured as median relative luminescence units on a ViewLux (PerkinElmer) multiplate reader.
[1] Heske CM, Davis MI, Baumgart JT, Wilson K, Gormally MV, Chen L, Zhang X, Ceribelli M, Duveau DY, Guha R, Ferrer M, Arnaldez FI, Ji J, Tran HL, Zhang Y, Mendoza A, Helman LJ, Thomas CJ. Matrix Screen Identifies Synergistic Combination of PARP Inhibitors and Nicotinamide Phosphoribosyltransferase (NAMPT) Inhibitors in Ewing Sarcoma. Clin Cancer Res. 2017 Dec 1;23(23):7301-7311. doi: 10.1158/1078-0432.CCR-17-1121. Epub 2017 Sep 12. PMID: 28899971; PMCID: PMC6636827.
Potency is read from the fitted curve at half-maximal effect.

| Compound | Potency |
| --- | --- |
| CCc1ccc(OCc2ccccc2C(=O)Nc2ccc3nc(C)cc(N)c3c2)cc1 | 2.64 µM (active) |
| O=c1cc(CN2CCOCC2)occ1OCCCCCSc1ccnc2cc(C(F)(F)F)ccc12 | 20.9 µM (active) |
| Clc1ccc(CCC(Cn2ccnc2)Sc2c(Cl)cccc2Cl)cc1 (stereo not given) | 13.2 µM (active) |
| CO[C@H]1C=CC=C(C)C(=O)NC2=CC(=O)C(NCCN(C)C)=C(C[C@@H](C)C[C@H](OC)[C@@H](O)[C@@H](C)C=C(C)[C@@H]1OC(N)=O)C2=O | 0.001 µM (active) |
| Nc1ncnc2c1ncn2[C@@H]1O[C@H](CO)C[C@@H]1O | inactive |
| CCCCCCCCCCCC1=C(O)C(=O)C=C(O)C1=O | 1.66 µM (active) |
| CCC(=O)NC[C@H](Cc1ccc(OCCc2nc(-c3ccccc3)oc2C)cc1)NC(C)=CC(=O)c1ccc(C(F)(F)F)cc1 | 1.48 µM (active) |
| CN1CCN(CCOc2cc(OC3CCOCC3)c3c(Nc4c(Cl)ccc5c4OCO5)ncnc3c2)CC1 | 18.7 µM (active) |
| Cc1cc(OCCCc2c(C(=O)O)n(Cc3cccnc3)c3c(-c4c(COc5ccc(N6CCN([S+](C)(=O)[O-])CC6)cc5)nn(C)c4C)cccc23)cc(C)c1Cl | inactive |
| O=C(NCc1ccccc1)c1csc(Nc2ccncn2)n1 | 10.5 µM (active) |
| CC[C@H]1OC(=O)[C@H](C)[C@@H](O[C@H]2C[C@@](C)(OC)[C@@H](O)[C@H](C)O2)[C@H](C)[C@@H](O[C@@H]2O[C@H](C)C[C@H](N(C)C)[C@@H]2O)[C@](C)(O)C[C@@H](C)CN(C)[C@H](C)[C@@H](O)[C@]1(C)O | inactive |
| O=c1c(-c2ccc(O)cc2)coc2cc(O)ccc12 | inactive |
| CC1CCC(C(=O)N(c2cc(C#CC(C)(C)C)sc2C(=O)O)C2CCC(O)CC2)CC1 (stereo not given) | inactive |
| O=C(CCCCCCC(=O)Nc1ccccc1)NO | 1.18 µM (active) |
| COCCOc1nc(-c2ccc(Cl)c(Cl)c2)n(-c2ccc(NC(=O)CCl)cc2)n1 | 16.6 µM (active) |
| O=C(Nc1cc(Cl)cc2c1[nH]c1cnccc12)c1cccnc1 | inactive |
| C[C@]12CCC3c4ccc(O)cc4CCC3C1CCC2=O (stereo not given in full) | inactive |
| O=C(Nc1cccc(Br)c1)c1cccc(S(=O)(=O)N2CCCCCC2)c1 | 16.6 µM (active) |
| O=C(Nc1ccccc1-c1cn2c(CN3CCNCC3)csc2n1)c1cnc2ccccc2n1 | inactive |
| Nc1nc(F)nc2c1ncn2[C@@H]1O[C@H](COP(=O)(O)O)[C@@H](O)[C@H]1O | 0.0019 µM (active) |

| Compound | Potency |
| --- | --- |
| COc1ccc(-c2nc(N3CCOCC3)c3sc(CN(C)c4ncc(C(=O)NO)cn4)cc3n2)cn1 | 0.001 µM (active) |
| COc1cccc(-c2cc(=O)c3ccccc3o2)c1N | inactive |
| CC[C@@]1(O)C[C@H](O[C@H]2C[C@H](N(C)C)[C@H](O[C@H]3C[C@H](O)[C@H](O[C@H]4CCC(=O)[C@H](C)O4)[C@H](C)O3)[C@H](C)O2)c2c(cc3c(c2O)C(=O)c2c(O)cccc2C3=O)[C@@H]1C(=O)OC | 5.26 µM (active) |
| NC(=O)c1cccc(-c2cc(Nc3ccc(OC(F)(F)F)cc3)ncn2)c1 | 14.8 µM (active) |
| CC(=NNC(=S)N1CCC1)c1ccccn1 | 0.001 µM (active) |
| Cc1ccc(C(=O)Nc2cccc(C(F)(F)F)c2)cc1Nc1nc(-c2cccnc2)nc2c1cnn2C | inactive |
| O=c1cc(-c2ccccc2)oc2cc(O)c(O)c(O)c12 | inactive |
| O=C(O)c1ccccc1C(=O)Nc1ccc(-c2ccccc2)cc1 | inactive |
| OC[C@H]1O[C@@H](n2cnc3c2NC=NC[C@@H]3O)C[C@H]1O | inactive |
| CN[C@@H](C)C(=O)N[C@H]1CN(C(=O)CC(C)C)CC[C@H]2CC[C@@H](C(=O)NC(c3ccccc3)c3ccccc3)N2C1=O | 7.43 µM (active) |
| NC(=O)c1ccc2nc(-c3ccc(Oc4ccc(Cl)cc4)cc3)[nH]c2c1 | 5.9 µM (active) |
| C[C@]12CC[C@@H]3c4ccc(O)cc4C[C@@H](CCCCCCCCCS(=O)CCCC(F)(F)C(F)(F)F)[C@H]3[C@H]1CC[C@H]2O (stereo not given in full) | inactive |
| O=C1c2c(O)cc(O)cc2O[C@H](c2cc(O)c(O)c(O)c2)[C@H]1O | inactive |
| N#CC(=C(N)Sc1ccccc1N)C(C#N)=C(N)Sc1ccccc1N | 20.9 µM (active) |
| CCS(=O)(=O)N1CC(CC#N)(n2cc(-c3ncnc4[nH]ccc34)cn2)C1 | inactive |
| O=C1C(Cl)=C(NCCN2CCOCC2)C(=O)c2ncccc21 | 5.26 µM (active) |
| CC[C@]1(O)C[C@@H]2CN(CCc3c([nH]c4ccccc34)[C@@](C(=O)OC)(c3cc4c(cc3OC)N(C=O)[C@@H]3C45CCN4CC=C[C@](CC)([C@H]45)[C@@H](OC(C)=O)[C@]3(O)C(=O)OC)C2)C1 (stereo not given in full) | inactive |
| CN(C)Cc1ccc(-c2nc3cccc4c3n2CCNC4=O)cc1 | 29.6 µM (active) |
| O=C(O)C(O)Cc1ccc(O)c(O)c1 (stereo not given) | inactive |
| C=C1C(=O)OC(CCCCCCCC)C1C(=O)O (stereo not given) | inactive |
